{"source": "the supplement of paper PMC8728848", "assay_in_all_cases": "glycan array binding signal (z-score within array); higher = stronger binding", "conditions_in_all_cases": "glycan notation: IUPAC condensed, linker removed", "key": {"[1]": {"target": "Gal(b1-4)GlcNAc(b1-3)Gal(b1-4)GlcNAc(b1-2)[Gal(b1-4)GlcNAc(b1-3)Gal(b1-4)GlcNAc(b1-6)]Man(a1-6)[Gal(b1-4)GlcNAc(b1-3)Gal(b1-4)GlcNAc(b1-2)Man(a1-3)]Man(b1-4)GlcNAc(b1-4)[Fuc(a1-6)]GlcNAc", "how_it_was_run": "(§1)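 The Consortium for Functional Glycomics database supplied 3228 glycan arrays, of which those lacking an available protein sequence were dropped. The binding signal, a within-array Z-score, was averaged across arrays of the same protein sequence and across linkers. Negative scores can be read as non-binding.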"}, "[2]": {"target": "Gal(b1-4)GlcNAc(b1-3)Gal(b1-4)GlcNAc(b1-3)Gal(b1-4)GlcNAc(b1-3)Gal(b1-4)GlcNAc(b1-2)Man(a1-3)[Gal(b1-4)GlcNAc(b1-3)Gal(b1-4)GlcNAc(b1-3)Gal(b1-4)GlcNAc(b1-3)Gal(b1-4)GlcNAc(b1-2)Man(a1-6)]Man(b1-4)GlcNAc(b1-4)[Fuc(a1-6)]GlcNAc", "how_it_was_run": "as §1"}, "[3]": {"target": "Gal(b1-4)GlcNAc(b1-3)Gal(b1-4)GlcNAc(b1-3)Gal(b1-4)GlcNAc(b1-3)Gal(b1-4)GlcNAc(b1-3)Gal(b1-4)GlcNAc(b1-2)Man(a1-3)[Gal(b1-4)GlcNAc(b1-3)Gal(b1-4)GlcNAc(b1-3)Gal(b1-4)GlcNAc(b1-3)Gal(b1-4)GlcNAc(b1-3)Gal(b1-4)GlcNAc(b1-2)Man(a1-6)]Man(b1-4)GlcNAc(b1-4)GlcNAc", "how_it_was_run": "as §1"}, "[4]": {"target": "Gal(b1-4)GlcNAc(b1-3)Gal(b1-4)GlcNAc(b1-3)Gal(b1-4)GlcNAc(b1-3)Gal(b1-4)GlcNAc(b1-3)Gal(b1-4)GlcNAc(b1-3)Gal(b1-4)GlcNAc(b1-2)Man(a1-3)[Gal(b1-4)GlcNAc(b1-3)Gal(b1-4)GlcNAc(b1-3)Gal(b1-4)GlcNAc(b1-3)Gal(b1-4)GlcNAc(b1-3)Gal(b1-4)GlcNAc(b1-3)Gal(b1-4)GlcNAc(b1-2)Man(a1-6)]Man(b1-4)GlcNAc(b1-4)GlcNAc", "how_it_was_run": "as §1"}, "Gal3S(b1-4)Glc6S": {"target": "Gal3S(b1-4)Glc6S", "how_it_was_run": "as §1"}, "Gal4S6S(b1-4)GlcNAc": {"target": "Gal4S6S(b1-4)GlcNAc", "how_it_was_run": "as §1"}, "Gal6S(b1-4)Glc6S": {"target": "Gal6S(b1-4)Glc6S", "how_it_was_run": "as §1"}, "Gal6S(b1-4)GlcNAc6S": {"target": "Gal6S(b1-4)GlcNAc6S", "how_it_was_run": "as §1"}, "[5]": {"target": "GalNAc(b1-3)Gal(a1-6)Gal(b1-4)Glc", "how_it_was_run": "as §1"}, "[6]": {"target": "GalNAc(b1-4)GlcNAc(b1-2)Man", "how_it_was_run": "as §1"}, "[7]": {"target": "GalNAc(b1-4)GlcNAc(b1-2)Man(a1-3)[GalNAc(b1-4)GlcNAc(b1-2)Man(a1-6)]Man(b1-4)GlcNAc(b1-4)GlcNAc", "how_it_was_run": "as §1"}, "[8]": {"target": "GlcNAc(a1-4)Gal(b1-4)GlcNAc(b1-3)Gal(b1-4)Glc", "how_it_was_run": "as §1"}, "[9]": {"target": "GlcNAc(b1-3)Gal(b1-4)GlcNAc(b1-3)Gal(b1-4)GlcNAc(b1-3)Gal(b1-4)GlcNAc(b1-3)Gal(b1-4)GlcNAc(b1-2)Man(a1-3)[GlcNAc(b1-3)Gal(b1-4)GlcNAc(b1-3)Gal(b1-4)GlcNAc(b1-3)Gal(b1-4)GlcNAc(b1-3)Gal(b1-4)GlcNAc(b1-2)Man(a1-6)]Man(b1-4)GlcNAc(b1-4)[Fuc(a1-6)]GlcNAc", "how_it_was_run": "as §1"}, "GlcNAc(b1-3)Man": {"target": "GlcNAc(b1-3)Man", "how_it_was_run": "as §1"}, "[10]": {"target": "Man(a1-2)Man(a1-3)[Man(a1-2)Man(a1-6)]Man", "how_it_was_run": "as §1"}, "[11]": {"target": "Man(a1-2)Man(a1-6)[Man(a1-3)]Man(a1-6)[Man(a1-2)Man(a1-2)Man(a1-3)]Man(b1-4)GlcNAc(b1-4)GlcNAc", "how_it_was_run": "as §1"}, "[12]": {"target": "Neu5Ac(a2-3)Gal(b1-3)GlcNAc", "how_it_was_run": "as §1"}, "[13]": {"target": "Neu5Ac(a2-3)Gal(b1-4)GlcNAc(b1-2)Man(a1-3)[Neu5Ac(a2-3)Gal(b1-4)GlcNAc(b1-2)Man(a1-6)]Man(b1-4)GlcNAc(b1-4)[Fuc(a1-6)]GlcNAc", "how_it_was_run": "as §1"}, "[14]": {"target": "Neu5Ac(a2-3)Gal(b1-4)GlcNAc(b1-2)[Neu5Ac(a2-3)Gal(b1-4)GlcNAc(b1-6)]Man(a1-6)[Neu5Ac(a2-3)Gal(b1-4)GlcNAc(b1-2)Man(a1-3)][GlcNAc(b1-4)]Man(b1-4)GlcNAc(b1-4)GlcNAc", "how_it_was_run": "as §1"}, "[15]": {"target": "Neu5Ac(a2-3)Gal(b1-4)GlcNAc(b1-3)Gal(b1-4)GlcNAc", "how_it_was_run": "as §1"}, "[16]": {"target": "Neu5Ac(a2-3)Gal(b1-4)GlcNAc(b1-3)Gal(b1-4)GlcNAc(b1-2)Man(a1-3)[Neu5Ac(a2-3)Gal(b1-4)GlcNAc(b1-3)Gal(b1-4)GlcNAc(b1-2)Man(a1-6)]Man(b1-4)GlcNAc(b1-4)GlcNAc", "how_it_was_run": "as §1"}, "[17]": {"target": "Neu5Ac(a2-3)Gal(b1-4)GlcNAc(b1-3)Gal(b1-4)GlcNAc(b1-3)GalNAc", "how_it_was_run": "as §1"}, "[18]": {"target": "Neu5Ac(a2-3)Gal(b1-4)GlcNAc(b1-3)Gal(b1-4)GlcNAc(b1-3)[Neu5Ac(a2-3)Gal(b1-4)GlcNAc(b1-3)Gal(b1-4)GlcNAc(b1-6)]GalNAc", "how_it_was_run": "as §1"}, "[19]": {"target": "Neu5Ac(a2-3)Gal(b1-4)GlcNAc(b1-6)[Gal(b1-3)]GalNAc", "how_it_was_run": "as §1"}, "[20]": {"target": "Neu5Ac(a2-3)Gal(b1-4)[Fuc(a1-3)]GlcNAc(b1-3)Gal(b1-4)[Fuc(a1-3)]GlcNAc(b1-3)Gal(b1-4)[Fuc(a1-3)]GlcNAc", "how_it_was_run": "as §1"}, "[21]": {"target": "Neu5Ac(a2-3)Gal(b1-4)[Fuc(a1-3)]GlcNAc(b1-3)GalNAc", "how_it_was_run": "as §1"}, "Neu5Ac(a2-3)GalNAc": {"target": "Neu5Ac(a2-3)GalNAc", "how_it_was_run": "as §1"}, "[22]": {"target": "Neu5Ac(a2-3)[GalNAc(b1-4)]Gal(b1-4)Glc", "how_it_was_run": "as §1"}, "[23]": {"target": "Neu5Ac(a2-6)Gal(b1-4)GlcNAc(b1-3)GalNAc", "how_it_was_run": "as §1"}, "[24]": {"target": "Neu5Ac(a2-6)GalNAc(b1-4)GlcNAc", "how_it_was_run": "as §1"}, "[25]": {"target": "Neu5Ac(a2-6)GlcNAc(b1-4)GlcNAc", "how_it_was_run": "as §1"}, "[26]": {"target": "Neu5Ac(a2-8)Neu5Ac(a2-8)Neu5Ac", "how_it_was_run": "as §1"}, "[27]": {"target": "Neu5Ac(a2-8)Neu5Gc(a2-3)Gal(b1-4)GlcNAc", "how_it_was_run": "as §1"}, "[28]": {"target": "Neu5Gc(a2-3)Gal(b1-3)GlcNAc", "how_it_was_run": "as §1"}}, "note": "About 410 targets per protein were measured; listed, in parts, are those with the strongest signals and a random draw of the rest.", "data": [{"binder": "PX14379A-bvu-539-28-539 (Bacteroides vulgatus) (protein) EPYSEIIEEDYVPTEADEIALLATTYSQLRFVMDWYGLFDLQEESGDVIVTPTRPNGWDDGGTYKQMHKHTWDNQQGQPQSIWDYCYKGIANANKILKRADEGFFTEESKPKVVAEVKGVRALWYSILCDTHGNIPIQTSFSEEVPVQSTRKQVFDFIINELKEVMPNLPTEVNKSTYGRLTQWGAKCLMARMYLNAGVYTGTPMWNECLEQCNDIINSGLFSLETNYTDIFKTENSGCVETIFAIPYDEVYNEGDNNGPVFGAHMKFLSSNSRKVFNMQTTPWGGSAANPQFINSYDPDDMRLKYTWLQGDQYSPDGVLITTFPNKLPSIYKTDTDDGYRVGKYEIKVGAKSLLSNDFPYFRYTEVLLMKAECLLRLGQNETEAAHIVSQIRERAFRESAHPEKATVDAAWLKGDTHINYGTLDEKGQIDDAGNTEVVELGGLYDEWGWEFAAEARRRTDMIRFGTYQKKSWFNHTPTANDLNGNSILFPIHLDHLNTNPNLQQNPGYAGK", "values": [{"measurement": "glycan array binding signal (z-score)", "setting": "[1]", "value": 7.27}, {"measurement": "glycan array binding signal (z-score)", "setting": "[2]", "value": 0.984}, {"measurement": "glycan array binding signal (z-score)", "setting": "[3]", "value": 9.41}, {"measurement": "glycan array binding signal (z-score)", "setting": "[4]", "value": 0.819}, {"measurement": "glycan array binding signal (z-score)", "setting": "Gal3S(b1-4)Glc6S", "value": -0.224}, {"measurement": "glycan array binding signal (z-score)", "setting": "Gal4S6S(b1-4)GlcNAc", "value": -0.533}, {"measurement": "glycan array binding signal (z-score)", "setting": "Gal6S(b1-4)Glc6S", "value": -0.28}, {"measurement": "glycan array binding signal (z-score)", "setting": "Gal6S(b1-4)GlcNAc6S", "value": -0.175}, {"measurement": "glycan array binding signal (z-score)", "setting": "[5]", "value": 2.98}, {"measurement": "glycan array binding signal (z-score)", "setting": "[6]", "value": -0.549}, {"measurement": "glycan array binding signal (z-score)", "setting": "[7]", "value": -0.102}, {"measurement": "glycan array binding signal (z-score)", "setting": "[8]", "value": -0.444}, {"measurement": "glycan array binding signal (z-score)", "setting": "[9]", "value": 3.83}, {"measurement": "glycan array binding signal (z-score)", "setting": "GlcNAc(b1-3)Man", "value": -0.278}, {"measurement": "glycan array binding signal (z-score)", "setting": "[10]", "value": -0.377}, {"measurement": "glycan array binding signal (z-score)", "setting": "[11]", "value": -0.361}, {"measurement": "glycan array binding signal (z-score)", "setting": "[12]", "value": -0.439}, {"measurement": "glycan array binding signal (z-score)", "setting": "[13]", "value": -0.571}, {"measurement": "glycan array binding signal (z-score)", "setting": "[14]", "value": -0.378}, {"measurement": "glycan array binding signal (z-score)", "setting": "[15]", "value": -0.185}, {"measurement": "glycan array binding signal (z-score)", "setting": "[16]", "value": 0.342}, {"measurement": "glycan array binding signal (z-score)", "setting": "[17]", "value": -0.138}, {"measurement": "glycan array binding signal (z-score)", "setting": "[18]", "value": -0.132}, {"measurement": "glycan array binding signal (z-score)", "setting": "[19]", "value": -0.388}, {"measurement": "glycan array binding signal (z-score)", "setting": "[20]", "value": -0.35}, {"measurement": "glycan array binding signal (z-score)", "setting": "[21]", "value": 5.8}, {"measurement": "glycan array binding signal (z-score)", "setting": "Neu5Ac(a2-3)GalNAc", "value": -0.249}, {"measurement": "glycan array binding signal (z-score)", "setting": "[22]", "value": -0.297}, {"measurement": "glycan array binding signal (z-score)", "setting": "[23]", "value": -0.204}, {"measurement": "glycan array binding signal (z-score)", "setting": "[24]", "value": -0.211}, {"measurement": "glycan array binding signal (z-score)", "setting": "[25]", "value": -0.56}, {"measurement": "glycan array binding signal (z-score)", "setting": "[26]", "value": -0.382}, {"measurement": "glycan array binding signal (z-score)", "setting": "[27]", "value": 7.1}, {"measurement": "glycan array binding signal (z-score)", "setting": "[28]", "value": -0.228}]}]}
